Compounds without any hit were thinned out: in the full panel of roughly 79,000, 15% have a hit. Active and inactive are the calls of the source. Cut-off read from the data, not from the text of the source: active = growth inhibition above about 70%; inactive = the rest.
Columns and labels:
[1] = NCI Yeast Anticancer Drug Screen. Data for the rad50 strain (AID 155);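 note: 0% = growth of vehicle-only cultures of the same strain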; settings: S. cerevisiae rad50 strain growth inhibition, stronger effect = higher value
Procedure, shortened: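 Genetically altered yeast (DNA repair pathway); compound treatment; growth inhibition vs vehicle ctrl.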

[2] = NCI Yeast Anticancer Drug Screen. Data for the mec2-1 strain (AID 157); settings: S. cerevisiae mec2-1 strain, stronger effect = higher value
Procedure, shortened: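 Vehicle-treated cultures served as reference for growth inhibition of compound-exposed mec2-1 yeast.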

[3] = NCI Yeast Anticancer Drug Screen. Data for the sgs1 mgt1 strain (AID 161);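 note: 0% = growth of cultures given vehicle only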; settings: S. cerevisiae sgs1 mgt1 strain, stronger effect = higher value
Procedure, shortened: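 Read-out: growth inhibition vs vehicle controls. Cells: mutant yeast strain deficient in DNA damage repair.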

[4] = NCI Yeast Anticancer Drug Screen. Data for the cln2 rad14 strain (AID 165);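 note: 0% = growth equal to vehicle treated cultures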; settings: S. cerevisiae cln2 rad14 strain, stronger effect = higher value
Procedure, shortened: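 Each compound was tested on cln2 rad14 yeast. Inhibition of growth was calculated against vehicle-exposed controls.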

[5] = NCI Yeast Anticancer Drug Screen. Data for the bub3 strain (AID 167); settings: S. cerevisiae bub3 mutant strain, stronger effect = higher value
Procedure, shortened: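 Yeast carrying a defined mutation is treated with each compound, and growth is compared with that of vehicle-exposed cells to give inhibition.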

[6] = NCI Yeast Anticancer Drug Screen. Data for the mlh1 rad18 strain (AID 175); settings: S. cerevisiae mlh1 rad18 strain growth inhibition, stronger effect = higher value
Procedure, shortened: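 Vehicle-treated cultures served as the reference for growth inhibition in a yeast strain carrying DNA damage repair alterations exposed to each compound.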

[7] = at 5.0 µM (retest, dose inferred, filed as 0.5)
[8] = at 50.0 µM (retest, dose inferred, filed as 5.0)

Measured: growth inhibition

CCOc1ccccc1/C=C1\NC(=O)N(/C=C2\C(=O)Oc3ccccc3C2=O)C1=O
active: [1]; [8] 96% | [1]; at 50.0 µM 93.7% | [2]; [8] 96% | [2]; at 50.0 µM 94.2% | [3]; [8] 85% | [3]; at 50.0 µM 97.2% | [4]; [8] 95% | [4]; at 50.0 µM 88.5% | [5]; [8] 96% | [5]; at 50.0 µM 94.7% | [6]; [8] 89% | [6]; at 50.0 µM 95.5%
inactive: [1]; [7] 6% | [2]; [7] -13% | [3]; [7] 0% | [4]; [7] 6% | [5]; [7] -4% | [6]; [7] 1%

CCn1c(C)cc(=O)n1-c1ccc([N+](=O)[O-])cc1
inactive: [1]; [7] -160% | [1]; [8] -148% | [1]; at 50.0 µM 51.1% | [2]; [7] -45% | [2]; [8] -50% | [2]; at 50.0 µM 17.4% | [3]; [7] -60% | [3]; [8] -48% | [3]; at 50.0 µM 25.4% | [4]; [7] -64% | [4]; [8] -69% | [4]; at 50.0 µM 24% | [5]; [7] -71% | [5]; [8] -78% | [5]; at 50.0 µM 50.1% | [6]; [7] -146% | [6]; [8] -110% | [6]; at 50.0 µM 68.9%

COc1ccc2cc(Br)ccc2c1
inactive: [1]; [7] 4% | [1]; [8] -25% | [1]; at 50.0 µM 10.3% | [2]; [7] 6% | [2]; [8] -2% | [2]; at 50.0 µM 5.1% | [3]; [7] 2% | [3]; [8] 1% | [3]; at 50.0 µM 9.85% | [4]; [7] 8% | [4]; [8] -2% | [4]; at 50.0 µM -10.4% | [5]; [7] 32% | [5]; [8] 6% | [5]; at 50.0 µM -0.55% | [6]; [7] 4% | [6]; [8] -2% | [6]; at 50.0 µM 17.2%

CCCCCCCCCCCCCCC/C([O-])=N/[N+](C)(C)CC(C)O (stereo not given)
active: [1]; [7] 98% | [1]; [8] 98% | [1]; at 50.0 µM 90.9% | [2]; [7] 99% | [2]; [8] 98% | [2]; at 50.0 µM 91.2% | [3]; [7] 99% | [3]; [8] 99% | [3]; at 50.0 µM 92% | [4]; [7] 99% | [4]; [8] 98% | [4]; at 50.0 µM 88.2% | [5]; [7] 99% | [5]; [8] 98% | [5]; at 50.0 µM 91.5% | [6]; [7] 98% | [6]; [8] 97% | [6]; at 50.0 µM 89.9%

N#CC(C#N)=C/C=C/c1c(Cl)cccc1Cl
active: [1]; at 50.0 µM 71.2% | [3]; [8] 78% | [4]; at 50.0 µM 76.8% | [5]; [8] 79%
inactive: [1]; [7] 7% | [1]; [8] 41% | [2]; [7] 15% | [2]; [8] 58% | [2]; at 50.0 µM 46.9% | [3]; [7] 11% | [3]; at 50.0 µM 58.9% | [4]; [7] 29% | [4]; [8] 68% | [5]; [7] 25% | [5]; at 50.0 µM 69.6% | [6]; [7] 8% | [6]; [8] 66% | [6]; at 50.0 µM 57.1%

CCCCC(CC)C(O)C(=O)O (stereo not given)
inactive: [1]; [7] 2% | [1]; [8] 30% | [1]; at 50.0 µM 46.8% | [2]; [7] -1% | [2]; [8] 27% | [2]; at 50.0 µM 45.7% | [3]; [7] 4% | [3]; [8] 4% | [3]; at 50.0 µM 40.4% | [4]; [7] 6% | [4]; [8] 32% | [4]; at 50.0 µM 26.6% | [5]; [7] 1% | [5]; [8] 26% | [5]; at 50.0 µM 33.9% | [6]; [7] -2% | [6]; [8] 31% | [6]; at 50.0 µM 54.4%

CC(/C=C/c1cccs1)=N\NC(=S)NCC(C)C
active: [1]; [8] 95% | [1]; at 50.0 µM 95.6% | [2]; [8] 96% | [2]; at 50.0 µM 96.2% | [3]; at 50.0 µM 97% | [4]; [8] 96% | [4]; at 50.0 µM 94% | [5]; [8] 95% | [5]; at 50.0 µM 96.9% | [6]; [8] 96% | [6]; at 50.0 µM 97%
inactive: [1]; [7] -3% | [2]; [7] 11% | [3]; [7] 9% | [3]; [8] -24% | [4]; [7] -2% | [5]; [7] -1% | [6]; [7] 3%

O=C1c2ccc3c4ccccc4n(Cc4ccccc4)c3c2C(=O)N1c1ccccc1
inactive: [2]; [7] 62% | [2]; [8] 62% | [3]; [7] 39% | [3]; [8] 39% | [6]; [7] 47% | [6]; [8] 47%
active: [1]; [7] 87% | [1]; [8] 87% | [1]; at 50.0 µM 92% | [2]; at 50.0 µM 93.4% | [3]; at 50.0 µM 92.5% | [4]; [7] 75% | [4]; [8] 75% | [4]; at 50.0 µM 92.2% | [5]; [7] 80% | [5]; [8] 80% | [5]; at 50.0 µM 91.5% | [6]; at 50.0 µM 91.3%

O=C(CC(=O)c1ccccc1)CC(O)(c1ccccc1)c1ccccc1
inactive: [1]; [7] 30% | [2]; [7] 32% | [3]; [7] 26% | [4]; [7] 27% | [5]; [7] 42% | [6]; [7] 42%
active: [1]; [8] 90% | [1]; at 50.0 µM 84.9% | [2]; [8] 94% | [2]; at 50.0 µM 89.1% | [3]; [8] 89% | [3]; at 50.0 µM 89.7% | [4]; [8] 72% | [4]; at 50.0 µM 87.6% | [5]; [8] 94% | [5]; at 50.0 µM 87.9% | [6]; [8] 88% | [6]; at 50.0 µM 86.5%

CCCCCCCCCCN(CCCCCCCCCC)C1CC(OC2CC(O)(C(O)CO)Cc3c(O)c4c(c(O)c32)C(=O)c2c(OC)cccc2C4=O)OC(C)C1O (stereo not given)
active: [1]; [8] 87% | [2]; [8] 94% | [2]; at 50.0 µM 93.5% | [3]; [8] 93% | [4]; [8] 88% | [4]; at 50.0 µM 81.8% | [5]; [8] 90% | [5]; at 50.0 µM 90.8% | [6]; [8] 87% | [6]; at 50.0 µM 90.5%
inactive: [1]; [7] 15% | [1]; at 50.0 µM 43.5% | [2]; [7] 8% | [3]; [7] 10% | [3]; at 50.0 µM 5.25% | [4]; [7] 7% | [5]; [7] 14% | [6]; [7] 17%
